Bioassay records as filed in PubChem.
HP1b chromo inh = HP1-beta chromodomain-methylated histone interaction inhibition; P83916; AlphaScreen HP1-beta / biotin-H3K9me3 peptide binding; Potency, µM (highest dose often 114 µM), hits mostly inhibitors; 390,000 compounds, 0.56% hits; AID 540317; note: nearly all actives have a fitted effect of over 70% in size
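Compound inhibition of the preformed complex between 50 nM HP1-beta and 50 nM biotinylated H3K9me3 peptide was read by AlphaScreen. Buffer was PBS pH 7.4 with 0.01% Tween-20. Incubations ran 30 min at room temperature, with 10 ug/mL donor/acceptor beads.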
BAZ2B block = BAZ2B (human) inhibition; AlphaScreen BAZ2B-H3K14Ac peptide displacement; Potency, µM (series often up to 114 µM), actives largely listed as inhibitors; 360,000 compounds, 4.4% hits; note: nearly all actives have a fitted effect of over 60% in size
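BAZ2B 50 nM plus b-H3(5-23)K14Ac 50 nM, PBS pH 7.4/0.01% Tween-20, 30 min RT; compound added (max 110 uM), 30 min RT; streptavidin donor/Ni-chelate acceptor beads 10 ug/mL final, 20 min dark; AlphaScreen read.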
G9a inh = blocks human histone lysine methyltransferase G9a. G9a H3K9 monomethylation, AlphaScreen, 2 h. Potency, µM (doses to about 102 µM), usual class: inhibitors. 350,000 compounds, 8.8% hits. AID 504332; note: nearly all actives have a fitted effect of over 75% in size
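G9a (20 nM) preincubated 15 min RT with compounds, then 500 nM biotinylated H3K9 peptide and 20 uM SAM added; 2 h RT reaction. Monomethyl-H3K9 product detected by AlphaScreen with anti-H3K9me1 antibody, streptavidin donor and anti-rabbit IgG acceptor beads.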
Sfp inh = inhibitors of Bacillus subtilis Sfp phosphopantetheinyl transferase. Potency, µM, usual class: inhibitors. Q9F4F7. Biochemical Sfp PPTase activity, qHTS. 310,000 compounds, 3.5% hits;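 note: the enzyme is Sfp with the accession as filed and its product quenches rhodamine fluorescence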
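Fluorescence-quenching assay: 15 nM Sfp-PPTase preincubated 15 min at room temperature with compound, then 5 uM rhodamine-CoA and 12.5 uM BHQ-2-labelled YbbR peptide added. Fluorescence (ex 525/em 598 nm) read at start and after 30 min; difference gives rate.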
JMJD2A Tudor = JMJD2A Tudor domain (human) inhibition; AID 504339; AlphaScreen JMJD2A-Tudor / H3K4me3 peptide binding; O75164; 390,000 compounds, 4.4% hits; Potency, µM (highest dose often 114 µM), actives largely listed as inhibitors; note: nearly all actives have a fitted effect of over 50% in size
A number is an active result; i = inactive; ? = inconclusive; nt = no result given; ! = repeats disagree; [ ] = remark or other dose. Shown are actives, neighbours in structure and some others; about 12% of the full set was active somewhere. Calls come from the whole dose curve; as a rule, active = well fitted curve in the direction sought with a large enough effect; inconclusive = small, poorly fitted or top-dose-only effect, or another doubt; inactive = no such curve, though single readings can be large; an effect the other way counts as inactive or inconclusive.

SMILES	HP1b chromo inh	BAZ2B block	G9a inh	Sfp inh	JMJD2A Tudor
CC(=O)N[C@@H](CCCNC(=N)N)C(=O)N[C@H](CC1CCCCC1)C(=O)N[C@@H]1CCC2SC[C@@H](C(=O)N[C@H](CCCNC(=N)N)C(=O)N[C@H](Cc3ccc(Cl)cc3)C(N)=O)N2C1=O (some centres not stated)	nt	nt	nt	i	nt
CC1=NN(c2cccc(C(=O)O)c2)C(=O)/C1=C\C=C\c1ccco1	13µM	10µM	7.9µM	i	8.9µM
CCCCC(=O)Nc1ccccc1Oc1ccccc1	i	i	i	i	i
O=C1C2C(C(=O)N1/N=C/c1ccc(N3CCCCC3)o1)C1C=CC2C12CC2 (configuration not stated)	i	i	?	1µM	i
CC(=O)Nc1nc(C(=O)O)cs1	?	32µM	22µM	?	4µM
COC(=O)CNC(=O)C1(CC(C)C)C=CCN1C(C)=O (configuration not stated)	nt	nt	nt	i	nt
COc1ccc(-c2nc(C)c(C(C)=O)n2O)cc1[N+](=O)[O-]	i	i	56µM	i	i
Cc1ccccc1OCC(=O)Nc1nnc(SCc2cc(=O)n3cc(Cl)ccc3n2)s1	i	i	i	nt	i
O=C(/C=C/c1ccccc1)Nc1cccc(C(=O)NCCCCc2ccccc2)c1	i	nt	nt	nt	i
Cc1cc(/C=C2\SC(=S)NC2=O)c(C)n1C	i	45µM	40µM	i	45µM
Cc1cc(Cl)ccc1OCC(=O)OC(C)C(=O)NC(N)=O (configuration not stated)	i	i	i	i	i
CCC(=O)N1CCc2cc(CNC(=O)C(CC)c3ccccc3)ccc21 (configuration not stated)	i	i	i	nt	i
COCCCNC(=O)C1CCCN(S(C)(=O)=O)C1 (configuration not stated)	i	i	71µM	i	i
CN(C)c1ncc(C2=C(Cl)C(=O)C(N3CCCC3)=C(Cl)C2=O)s1	i	nt	nt	nt	11µM
CC(C)c1ccc(/C=C2\CC/C(=C\C=N\N(C)C)C2=O)cc1	i	56µM	?	79µM	?
CC(C)COC(=O)C(C)Nc1n[nH]c(=S)[nH]c1=O (configuration not stated)	i	i	i	i	i
CCCc1cc(=O)[nH]c(Nc2cc(C)ccc2OC)n1	i	i	i	nt	i
CCN(CC)c1ccc(S(=O)(=O)N2CCOCC2)cc1NC(=O)COC(=O)/C=C/c1ccccc1	i	nt	nt	nt	i
CC(=O)Nc1ccc(N2Cc3ccccc3C2)cc1	i	79µM	nt	i	i
CCOC(=O)CSc1nnc([C@H](Cc2ccccc2)NC(=O)OC(C)(C)C)o1	i	i	i	i	i
O=C(CCCn1c(=S)[nH]c2cc3c(cc2c1=O)OCO3)NCCc1ccccc1Cl	i	i	i	i	i
CCOc1ccc(CNC(=O)c2ccc(NC(=O)N3CCCCc4ccccc43)cc2)cc1OC	i	i	i	nt	i
CCN1C(=O)c2ccccc2Sc2ccc(NC(=O)Nc3ccc(Br)c(C)c3)cc21	i	i	i	nt	i
Cc1cc(OCC(=O)N(Cc2ccc(N(C)C)cc2)Cc2ccco2)cc(C)c1Cl	i	10µM	11µM	nt	14µM
CCC(=O)Nc1sc(C(=O)Nc2ccccc2F)c(C)c1C(=O)OC	i	i	nt	i	i
SMILES	HP1b chromo inh	BAZ2B block	G9a inh	Sfp inh	JMJD2A Tudor
O=S1(=O)N=C(Oc2ccc(Cl)cc2)c2ccccc21	nt	nt	nt	nt	100µM
CCOC(=O)C(NCCCO)c1ccccc1 (configuration not stated)	?	i	50µM	i	2.5µM
COc1ccc(C(=O)NCC2(c3ccccc3)CCOCC2)cc1[N+](=O)[O-]	?	i	i	i	31.6µM
Cc1ccc(-n2c(=O)c3ccc(C(=O)NCc4ccco4)cc3n(CC(=O)Nc3ccc(C)c(F)c3)c2=O)cc1	i	i	i	nt	i
Cc1nn(-c2ccccc2)c2c1C(c1ccc([N+](=O)[O-])cc1)C(C#N)=C(N)O2 (configuration not stated)	i	?	50µM	i	i
CCCn1c(N/N=C(C)\C=C\c2ccccc2)nc2c1c(=O)[nH]c(=O)n2C	nt	i	?	39.8µM	nt
O=C(c1ccccc1)c1ccc(O)c(O)c1O	?	nt	nt	nt	25µM
